Rows were chosen to be rich in hits. Some 2.5% of all compounds tested hit in one or more screens of this group.
POLK inh = DNA polymerase kappa (human) inhibition; 400,000 tested, 0.53% active; purified Pol kappa, fluorescent DNA synthesis assay, 10 min; Potency, µM (series often up to 107 µM), inactives show top-dose activity, negative = inhibition, usual class: inhibitors; Q9UBT6; note: % is set by controls: 0 for no effect and ±100 for the full control effect
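Enzyme at 10 nM met test compounds for 15 min at room temperature. Substrate addition (50 nM final) began the reaction, which was monitored by fluorescence at 0 and 10 min.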
Pol iota inh = inhibitors of human DNA polymerase iota | Q9UNA4 | Pol iota fluorescent replication assay, 10 min | Potency, µM (titrated, usually from 115 µM), inactives show top-dose activity, negative = inhibition, hits mostly inhibitors | 390,000 tested, 1% active | AID 588590
Target sequence (Q9UNA4 whole entry, looked up): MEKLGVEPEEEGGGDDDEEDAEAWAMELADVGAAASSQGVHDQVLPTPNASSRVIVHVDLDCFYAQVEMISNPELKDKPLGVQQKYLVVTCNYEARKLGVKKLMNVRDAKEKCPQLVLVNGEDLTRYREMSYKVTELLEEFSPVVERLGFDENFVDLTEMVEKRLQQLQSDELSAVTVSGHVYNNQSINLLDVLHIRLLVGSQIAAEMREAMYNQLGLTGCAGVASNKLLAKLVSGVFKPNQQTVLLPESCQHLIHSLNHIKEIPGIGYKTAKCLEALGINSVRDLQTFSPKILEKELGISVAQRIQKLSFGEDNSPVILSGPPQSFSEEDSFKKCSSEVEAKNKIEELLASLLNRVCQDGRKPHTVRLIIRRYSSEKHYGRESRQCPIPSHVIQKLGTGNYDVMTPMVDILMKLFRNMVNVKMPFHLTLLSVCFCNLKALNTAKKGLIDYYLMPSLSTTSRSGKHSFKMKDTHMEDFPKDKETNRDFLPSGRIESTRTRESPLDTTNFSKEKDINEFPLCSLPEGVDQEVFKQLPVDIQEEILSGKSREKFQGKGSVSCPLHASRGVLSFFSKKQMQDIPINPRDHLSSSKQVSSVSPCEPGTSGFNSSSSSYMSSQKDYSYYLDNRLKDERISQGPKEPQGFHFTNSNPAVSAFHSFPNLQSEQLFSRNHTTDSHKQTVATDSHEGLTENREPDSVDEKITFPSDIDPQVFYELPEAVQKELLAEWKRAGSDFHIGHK
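Fluorescent replication assay read twice, at 0 min and 10 min after adding 50 nM (final) substrate. Enzyme (10 nM) and compounds were first incubated 15 min at room temperature; enzyme-free buffer wells were negative controls.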
WRN helicase inh-1 = blocks human WRN helicase; Q14191; WRN helicase unwinding, fluorescent forked duplex, kinetic; 360,000 tested, 0.46% active; AID 651768; Potency, µM (series often up to 114 µM), for inactives: top-dose activity change, negative = inhibition, hits mostly inhibitors; note: % is set by controls: 0 for no effect and ±100 for the full control effect; nearly all actives have a fitted effect of over 55% in size
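Kinetic red-fluorescence monitoring (525/598 nm) tracks WRN helicase activity after 100 nM fluorophore-quencher forked duplex and 2 mM ATP are added to 20 nM enzyme pretreated 15 min at room temperature with compound.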
L3MBTL1 block = blocks human L3MBTL1. Q9Y468. AlphaScreen L3MBTL1–H3K9me1 peptide binding. 230,000 tested, 0.66% active. Potency, µM (top dose mostly 57.1 µM), for the others: at the highest dose activity, negative = inhibition, actives largely listed as inhibitors; note: % is set by controls: 0 for no effect and ±100 for the full control effect; nearly all actives have a fitted effect of over 60% in size
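First, the protein-peptide complex forms for 30 min at room temperature (L3MBTL1 50 nM, biotinylated H3K9me1 peptide 75 nM). Next, compounds are pin-transferred and incubated 30 min. Finally, AlphaScreen beads are added and read after 30 min.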
POLB inh = DNA polymerase beta (human) inhibition. AID 485314. Pol beta primer extension/strand displacement, fluorescence kinetic. 340,000 tested, 1.3% active. Potency, µM (series often up to 114 µM), inactives show at the highest dose activity change, negative = inhibition, actives largely listed as inhibitors. P06746; note: % is set by controls: 0 for no effect and ±100 for the full control effect
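Pol beta (10 nM) was preincubated with compound for 15 min at room temperature. The reaction was then started with 50 nM substrate and read immediately and after a further 10 min at room temperature.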
Pol eta inh = DNA polymerase eta (human) inhibition; Q9Y253; recombinant Pol eta, fluorescent DNA replication assay; Potency, µM (highest dose often 114 µM), inactives show at the top dose activity change, negative = inhibition, most hits filed as inhibitors; 390,000 tested, 1.2% active; AID 588591; note: % is set by controls: 0 for no effect and ±100 for the full control effect
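Pol eta (10 nM) was preincubated with compounds for 15 min at room temperature, after which fluorescent replication substrate (50 nM final) was added to start the reaction. Fluorescence was read kinetically at 0 and 10 min.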
WRN helicase inh-2 = WRN helicase inhibition, cherry-pick retest. Potency, µM (highest dose often 57.1 µM), for inactives: at the top dose activity, negative = inhibition, hits mostly inhibitors. AID 720497. shares compounds with WRN helicase inh-1. 610 tested, 63% active. WRN helicase DNA unwinding, fluorescence kinetic; note: nearly all actives have a fitted effect of over 65% in size
TO DNA binding = binds DNA, flagged in WRN inhibitor counterscreen; shares compounds with WRN helicase inh-1; thiazole orange DNA binding displacement, fluorescence; Potency, µM (titrated, usually from 57.1 µM), for the others: top-dose activity change, negative = inhibition, most hits filed as inhibitors; 610 tested, 10% active; AID 720499;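 note: drop in dye fluorescence marks compound binding to DNA; % is set by controls: 0 for no effect and ±100 for the full control effect; nearly all actives have a fitted effect of over 60% in size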
BLM helicase inh = BLM helicase inhibition, WRN selectivity check; shares compounds with WRN helicase inh-1; Recombinant BLM helicase DNA unwinding, red fluorescence; Potency, µM (titrated, usually from 57.1 µM), for inactives: at the highest dose activity change, negative = inhibition, hits mostly inhibitors; 610 tested, 60% active; AID 720503; note: nearly all actives have a fitted effect of over 60% in size
Numbers without * were called inactive; [ ] = remark or other dose. Calls come from the whole dose curve; as a rule, active = well fitted curve in the direction sought with a large enough effect; inconclusive = small, poorly fitted or top-dose-only effect, or another doubt; inactive = no such curve, though single readings can be large; an effect the other way counts as inactive or inconclusive. Potency is the fitted concentration of half-maximal effect.

How did Cc1ccc(S(=O)(=O)Oc2ccccc2C=C2C(=O)N(C)C(=O)N(C)C2=O)cc1 do in these assays?
POLK inh: -11%; Pol iota inh: -18%; WRN helicase inh-1: 45µM*; POLB inh: -13%; Pol eta inh: 2%; WRN helicase inh-2: -22%; TO DNA binding: -3%; BLM helicase inh: -18%

How did CN1C(=O)C(=Cc2ccccc2Oc2ccc(Cl)cc2)C(=O)N(C)C1=O do in these assays?
POLK inh: -4%; Pol iota inh: 0%; WRN helicase inh-1: 45µM*; L3MBTL1 block: 9%; POLB inh: 3%; Pol eta inh: -6%; WRN helicase inh-2: 19µM*; TO DNA binding: -27%; BLM helicase inh: 7.6µM*

How did CN1C(=O)C(=Cc2ccccc2OCc2ccc(Cl)cc2)C(=O)N(C)C1=O do in these assays?
POLK inh: -9%; Pol iota inh: 55%; WRN helicase inh-1: -24%[57.1 µM]; L3MBTL1 block: 1%; POLB inh: 0%; Pol eta inh: -3%

What do the screens show for `C=CCN1C(=O)NC(=O)/C(=C/c2ccc(OC)c(CSc3ccccn3)c2)C1=O`?
POLK inh: -11%; Pol iota inh: 11%; WRN helicase inh-1: inconclusive; L3MBTL1 block: -9%; POLB inh: 5%; Pol eta inh: inconclusive

How did CN1C(=O)C(=Cc2coc3ccccc3c2=O)C(=O)N(C)C1=O do in these assays?
POLK inh: -3%; Pol iota inh: -7%; WRN helicase inh-1: -14%; L3MBTL1 block: 0%; POLB inh: 3%; Pol eta inh: -1%

Assay outcomes as filed in PubChem.
